Measured values published in PubChem BioAssay (Tox21).
Results filed as inconclusive are left out. Calls of active or inactive are those of the source. Unless noted, the call rests on the fitted dose curve; in most records, active means well fitted curve in the direction sought with a large enough effect in the repeat runs; inconclusive means weak or mixed curves; inactive means no such curve, though single readings can be large; an effect the other way counts as inactive or inconclusive.

Key:
[1] = qHTS assay to identify small molecule antagonists of the sonic hedgehog signaling (Shh) pathway (AID 1259369; calls by dose curve; further: nearly all actives have a fitted effect of over 45% in size)
Procedure, shortened: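 3T3Gli1-Luc, conditioned-medium-stimulated, 24hr cpd, 37C/5% CO2; Gli1-driven firefly Luc luminescence after 30min RT with luciferase reagent. Cells plated 4hr before cpd.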

[2] = target: Estrogen receptor beta (Homo sapiens) (UniProt Q92731); assay: qHTS assay to identify small molecule agonists of the estrogen receptor beta (ER-beta) signaling pathway (AID 1259377; active means well fitted activation curve with a large enough effect in the signal ratio in the repeat runs, not every such curve was filed as active; the % refers to the signal ratio)
Procedure, shortened: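 Reporter cells (HEK293T, ER-beta-UAS-bla) receive compounds or DMSO after a 6 hr pre-incubation. They then incubate 16 hr at 37C/5% CO2, and fluorescence from LiveBLAzer B/G substrate is measured after 2 hours at room temperature.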

[3] = target: Estrogen receptor beta (Homo sapiens) (UniProt Q92731); assay: qHTS assay to identify small molecule antagonists of the estrogen receptor beta (ER-beta) signaling pathway (AID 1259378; active means well fitted inhibition curve with a large enough effect in the signal ratio in the repeat runs, not every such curve was filed as active; the % refers to the signal ratio)
Procedure, shortened: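 Antagonist mode: compounds added to beta-lactamase reporter HEK293T ER-beta-UAS cells stimulated with E2 (1nM final), 16 hr at 37C. LiveBLAzer B/G FRET substrate, 2 hours room temperature, fluorescence read-out.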

[4] = qHTS assay to identify small molecule agonists of the androgen receptor (AR) signaling pathway in the presence of an antagonist - cell viability counter screen (AID 1259379);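 further: MDA-kb2 human breast cancer cells carrying an MMTV luciferase reporter; series mostly up to about 92 µM; nearly all actives have a fitted effect of over 25% in size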
Procedure, shortened: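 Cells: MDA-kb2 (MMTV-luc, AR and GR elements), 3,000/well, 5 hr settle. Added: nilutamide 3.0uM final, then compounds (15 conc.). Incubation: 16 hr, 37C, no CO2. Read-out: CellTiter-Fluor, 1 hr, fluorescence.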

[5] = qHTS assay to identify small molecule agonists of the estrogen receptor beta (ER-beta) signaling pathway - cell viability counter screen (AID 1259380); further: nearly all actives have a fitted effect of over 30% in size
Procedure, shortened: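 HEK293T ER-beta-UAS-bla; 2% CS-FBS; 6 hr pre-plate, 16 hr cpd at 37C/5% CO2; LiveBLAzer read first, then CellTiter-Glo 30 min RT, luminescence.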

[6] = qHTS assay to identify small molecule antagonists of the estrogen receptor beta (ER-beta) signaling pathway - cell viability counter screen (AID 1259382);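 further: HEK293T cells carrying ER-beta-UAS-bla reporter stimulated with estradiol; series mostly up to about 92 µM; nearly all actives have a fitted effect of over 55% in size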
Procedure, shortened: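 Cells: ER-beta-UAS-bla HEK293T, 2,000/well, 2% CS-FBS, 6 hr settle. Cpd + E2 (1nM final), 16 hr, 37C/5% CO2. Bla FRET substrate 2 hr RT, then CellTiter-Glo 30 min RT, luminescence.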

[7] = target: Estrogen receptor (Homo sapiens) (UniProt P03372); assay: qHTS assay to identify small molecule agonists of the estrogen receptor alpha (ER-alpha) signaling pathway in the presence of an antagonist (AID 1259383; calls by dose curve; further: top concentration of the series differs between compounds; nearly all actives have a fitted effect of over 15% in size)
Procedure, shortened: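 VM7Luc4E2, endog. ER-alpha + 4×ERE-luc; charcoal-stripped FBS, phenol red-free, 5 d; 24hr plating; +10.0nM ICI-182,780 (final); cpds 15 conc, 22hr, 37C/5% CO2; ONE-Glo luminescence.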

[8] = qHTS assay to identify small molecule agonists or antagonists of the thyroid stimulating hormone receptor (TSHR) signaling pathway - wild type cell line counter screen (AID 1259384; calls by dose curve)
Procedure, shortened: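 Counter screen in untransfected Hek293: compounds (15-point titration, triplicate) plus phosphodiesterase inhibitor Ro20-1724 added after 18 h plating; 30 min RT. Intracellular cAMP via competitive d2/cryptate immunoassay, 1 h incubation.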

[9] = target: Thyrotropin receptor (Homo sapiens) (UniProt P16473); assay: qHTS assay to identify small molecule antagonists of the thyroid stimulating hormone receptor (TSHR) signaling pathway (AID 1259385; calls by dose curve; further: nearly all actives have a fitted effect of over 20% in size)
Procedure, shortened: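 Antagonist mode: compound-treated TSHR-expressing HEK293 cells were stimulated with 1.5 ng/mL TSH (final) in presence of Ro20-1724 for 30 min at RT. HTRF cAMP detection after 1 h; each compound tested at 15 concentrations, triplicate.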

[10] = qHTS assay to identify small molecule agonists of the estrogen receptor alpha (ER-alpha) signaling pathway in the presence of an antagonist - cell viability counter screen (AID 1259386);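 further: series mostly up to about 92 µM; cells exposed to compounds for 22 h at 37 °C before the viability read; nearly all actives have a fitted effect of over 30% in size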
Procedure, shortened: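 VM7Luc4E2, stripped-serum pre-culture 5 d; 24hr plating; +ICI-182,780 10.0nM final; cpds 15 conc, 22hr, 37C/5% CO2; CellTiter-Fluor added at 21hr, fluorescence 1hr later.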

[11] = target: Progesterone receptor (Homo sapiens) (UniProt P06401); assay: qHTS assay to identify small molecule agonists of the progesterone receptor (PR) signaling pathway (AID 1346784; calls by dose curve; further: nearly all actives have a fitted effect of over 30% in size)
Procedure, shortened: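 Reporter assay, GripTite PR-UAS-bla HEK 293T cells: 16 hr exposure to DMSO-dissolved compounds at 37C, 5% CO2, in steroid-depleted (2% charcoal-stripped FBS) medium; beta-lactamase measured by FRET fluorescence.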

[12] = target: Progesterone receptor (Homo sapiens) (UniProt P06401); assay: qHTS assay to identify small molecule antagonists of the progesterone receptor (PR) signaling pathway (AID 1346795; active means well fitted inhibition curve with a large enough effect in the signal ratio in the repeat runs, not every such curve was filed as active; the % refers to the signal ratio)
Procedure, shortened: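 Stimulus R5020 at 1 nM final; cells HEK293T PR-UAS-bla; medium with 2% charcoal-stripped FBS; compound exposure 16 hr at 37C, 5% CO2; detection by FRET beta-lactamase substrate, 2 hr, room temperature.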

[13] = qHTS assay to identify small molecule antagonists of the progesterone receptor (PR) signaling pathway - cell viability counter screen (AID 1346798); further: series mostly up to about 92 µM; nearly all actives have a fitted effect of over 50% in size
Procedure, shortened: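 In the same plates used for the beta-lactamase readout, cell viability of compound- and R5020-treated PR-UAS-bla HEK293T cells (16 hr, 37C) was assessed by CellTiter-Glo luminescence.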

[14] = qHTS assay to identify small molecule agonists of the progesterone receptor (PR) signaling pathway - cell viability counter screen (AID 1346799; calls by dose curve; further: nearly all actives have a fitted effect of over 45% in size)
Procedure, shortened: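 Multiplexed viability read: CellTiter-Glo luminescence, 30 min RT, following LiveBLAzer FRET measurement on PR-UAS-bla HEK293T cells exposed to compounds 16 hr.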

[15] = qHTS assay to identify small molecule antagonists of the TGF-beta/Smad signaling pathway - cell viability counter screen (AID 1346824); further: nearly all actives have a fitted effect of over 50% in size
Procedure, shortened: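 Cytotoxicity counter-screen run in the same wells as the beta-lactamase Smad reporter read: CellTiter-Glo luminescence after 30 min at room temperature. HEK 293T SBE-bla cells had 5 hr compound exposure at 37 C with TGF-beta1 (0.25 ng/mL stock).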

[16] = qHTS assay to identify small molecule agonists of the TGF-beta/Smad signaling pathway - cell viability counter screen (AID 1346829); further: top concentration of the series differs between compounds; nearly all actives have a fitted effect of over 45% in size
Procedure, shortened: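 Same-well cytotoxicity: CellTiter-Glo added after the 2 hr room-temperature beta-lactamase substrate step, luminescence measured 30 min later; cells had 5 hr of compound at 37 C.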

[17] = qHTS assay to identify small molecule agonists of the TGF-beta/Smad signaling pathway (AID 1346859; active means well fitted activation curve with a large enough effect in the signal ratio in the repeat runs, not every such curve was filed as active; the % refers to the signal ratio; further: series mostly up to about 77 µM)
Procedure, shortened: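 Screening used HEK 293T SBE-bla cells at 4,000/well. Test agents: 5 hr, 37 C. Detection: FRET substrate, 2 hr RT, then excitation 405 nm with emissions at 460 and 530 nm.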

[18] = target: Thyrotropin-releasing hormone receptor (Homo sapiens) (UniProt P34981); assay: qHTS assay to identify small molecule agonists of the thyrotropin-releasing hormone receptor (TRHR) signaling pathway (AID 1346891; calls by dose curve; further: series mostly up to about 58 µM)
Procedure, shortened: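 Readout was intracellular calcium fluorescence in TRHR-Hek293 cells. Cells were incubated 18 h, dye-loaded 2 h at 37 °C, and treated with compound in agonist mode.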

[19] = target: Thyrotropin-releasing hormone receptor (Homo sapiens) (UniProt P34981); assay: qHTS assay to identify small molecule antagonists of the thyrotropin-releasing hormone receptor (TRHR) signaling pathway (AID 1346877; active means well fitted inhibition curve with a large enough effect in the repeat runs, not every such curve was filed as active; further: series mostly up to about 51 µM)
Procedure, shortened: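 Intracellular calcium fluorescence, read kinetically every second over 3 min, reports TRH-evoked signalling in HEK293 cells carrying TRHR. Test compounds were added 5 min ahead of a 1 nM TRH challenge.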
On the % scale 0 is the no-effect control and ±100 the full control effect.

Chain of Estrogen receptor beta (Homo sapiens) (Q92731 whole entry, looked up): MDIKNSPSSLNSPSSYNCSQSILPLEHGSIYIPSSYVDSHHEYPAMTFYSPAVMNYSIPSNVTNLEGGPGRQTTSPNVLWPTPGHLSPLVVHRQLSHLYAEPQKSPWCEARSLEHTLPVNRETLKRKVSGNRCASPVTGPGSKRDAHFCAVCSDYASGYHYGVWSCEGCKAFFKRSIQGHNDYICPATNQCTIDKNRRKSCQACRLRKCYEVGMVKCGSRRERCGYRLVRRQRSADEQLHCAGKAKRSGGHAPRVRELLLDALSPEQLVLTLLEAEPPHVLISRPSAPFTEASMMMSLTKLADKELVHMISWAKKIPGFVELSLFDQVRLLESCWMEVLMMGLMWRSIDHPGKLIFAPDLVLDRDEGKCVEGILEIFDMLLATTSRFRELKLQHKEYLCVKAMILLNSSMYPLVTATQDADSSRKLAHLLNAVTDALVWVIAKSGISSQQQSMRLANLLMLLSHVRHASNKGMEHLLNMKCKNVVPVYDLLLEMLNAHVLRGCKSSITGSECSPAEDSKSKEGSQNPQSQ
Chain of Thyrotropin receptor (Homo sapiens) (P16473 whole entry, looked up): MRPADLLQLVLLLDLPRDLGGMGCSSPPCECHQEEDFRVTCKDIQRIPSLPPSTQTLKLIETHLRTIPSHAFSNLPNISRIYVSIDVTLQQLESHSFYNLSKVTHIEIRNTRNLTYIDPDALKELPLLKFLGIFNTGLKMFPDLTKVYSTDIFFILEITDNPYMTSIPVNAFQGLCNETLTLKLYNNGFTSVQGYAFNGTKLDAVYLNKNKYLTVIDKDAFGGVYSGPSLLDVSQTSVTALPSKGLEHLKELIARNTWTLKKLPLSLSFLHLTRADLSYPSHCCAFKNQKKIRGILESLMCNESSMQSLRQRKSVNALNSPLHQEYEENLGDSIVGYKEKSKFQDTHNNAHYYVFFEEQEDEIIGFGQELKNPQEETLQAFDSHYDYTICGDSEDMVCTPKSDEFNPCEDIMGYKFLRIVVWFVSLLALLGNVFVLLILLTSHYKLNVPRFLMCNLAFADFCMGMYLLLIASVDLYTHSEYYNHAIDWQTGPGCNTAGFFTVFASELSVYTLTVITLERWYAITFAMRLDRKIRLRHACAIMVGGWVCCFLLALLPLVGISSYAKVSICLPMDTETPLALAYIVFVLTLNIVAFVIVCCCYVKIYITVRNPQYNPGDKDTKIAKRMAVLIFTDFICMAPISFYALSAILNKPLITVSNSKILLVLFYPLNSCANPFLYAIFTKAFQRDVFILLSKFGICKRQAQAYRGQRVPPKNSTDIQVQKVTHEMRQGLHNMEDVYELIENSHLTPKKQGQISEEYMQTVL
Chain of Progesterone receptor (Homo sapiens) (P06401 whole entry, looked up): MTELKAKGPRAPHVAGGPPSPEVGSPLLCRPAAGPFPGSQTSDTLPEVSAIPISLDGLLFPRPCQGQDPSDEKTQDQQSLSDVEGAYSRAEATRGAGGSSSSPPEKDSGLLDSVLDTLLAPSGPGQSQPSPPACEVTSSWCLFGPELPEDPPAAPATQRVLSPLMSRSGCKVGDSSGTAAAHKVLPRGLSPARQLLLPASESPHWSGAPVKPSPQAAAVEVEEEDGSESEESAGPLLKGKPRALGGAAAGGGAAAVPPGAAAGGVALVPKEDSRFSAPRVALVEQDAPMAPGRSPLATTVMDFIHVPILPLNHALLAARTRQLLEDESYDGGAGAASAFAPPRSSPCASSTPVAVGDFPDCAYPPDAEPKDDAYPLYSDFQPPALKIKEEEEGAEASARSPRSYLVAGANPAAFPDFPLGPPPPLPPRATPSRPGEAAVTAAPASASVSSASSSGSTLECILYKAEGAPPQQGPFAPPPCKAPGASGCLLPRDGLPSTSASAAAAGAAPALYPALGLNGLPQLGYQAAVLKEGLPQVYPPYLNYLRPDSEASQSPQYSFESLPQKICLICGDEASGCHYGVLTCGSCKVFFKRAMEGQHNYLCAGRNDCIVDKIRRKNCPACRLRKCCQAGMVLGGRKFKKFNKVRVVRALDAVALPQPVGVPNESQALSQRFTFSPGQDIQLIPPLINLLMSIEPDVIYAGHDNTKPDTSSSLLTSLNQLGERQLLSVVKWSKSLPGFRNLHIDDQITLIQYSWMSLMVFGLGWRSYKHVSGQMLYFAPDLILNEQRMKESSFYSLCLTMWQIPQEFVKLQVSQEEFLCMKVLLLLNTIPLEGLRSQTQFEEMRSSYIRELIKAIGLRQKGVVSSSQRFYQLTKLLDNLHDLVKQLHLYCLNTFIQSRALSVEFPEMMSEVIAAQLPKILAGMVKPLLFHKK
Chain of Thyrotropin-releasing hormone receptor (Homo sapiens) (P34981 whole entry, looked up): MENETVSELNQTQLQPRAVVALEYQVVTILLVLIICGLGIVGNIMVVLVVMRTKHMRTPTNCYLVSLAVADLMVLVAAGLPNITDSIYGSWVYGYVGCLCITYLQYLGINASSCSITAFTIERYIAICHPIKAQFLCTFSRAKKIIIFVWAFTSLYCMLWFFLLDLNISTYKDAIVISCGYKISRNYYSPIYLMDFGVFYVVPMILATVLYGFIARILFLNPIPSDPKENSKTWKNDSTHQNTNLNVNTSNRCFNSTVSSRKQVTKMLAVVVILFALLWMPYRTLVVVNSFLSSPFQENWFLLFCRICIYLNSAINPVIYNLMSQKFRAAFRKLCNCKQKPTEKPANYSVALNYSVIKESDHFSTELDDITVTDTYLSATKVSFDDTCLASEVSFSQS
Chain of Estrogen receptor (Homo sapiens) (P03372 whole entry, looked up): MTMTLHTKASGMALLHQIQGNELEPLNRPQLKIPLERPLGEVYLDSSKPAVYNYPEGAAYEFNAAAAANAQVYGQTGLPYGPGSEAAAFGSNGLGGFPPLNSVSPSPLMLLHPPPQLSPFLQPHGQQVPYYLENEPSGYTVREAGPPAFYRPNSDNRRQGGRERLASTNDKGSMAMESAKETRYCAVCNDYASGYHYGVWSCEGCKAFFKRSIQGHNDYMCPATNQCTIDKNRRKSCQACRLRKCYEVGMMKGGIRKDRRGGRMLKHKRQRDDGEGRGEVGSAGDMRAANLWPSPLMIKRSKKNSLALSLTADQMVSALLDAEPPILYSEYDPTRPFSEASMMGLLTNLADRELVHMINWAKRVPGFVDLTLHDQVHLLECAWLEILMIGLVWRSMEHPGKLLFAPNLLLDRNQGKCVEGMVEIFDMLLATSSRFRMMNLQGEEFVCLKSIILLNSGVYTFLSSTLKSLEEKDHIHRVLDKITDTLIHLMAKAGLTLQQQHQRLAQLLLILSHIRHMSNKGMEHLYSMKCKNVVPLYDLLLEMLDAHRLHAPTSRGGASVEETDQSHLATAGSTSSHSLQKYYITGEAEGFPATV

NCC(=O)O
inactive: activity change, negative = inhibition [1] 20.6% [at 19 µM] | activation [2] -2.53% [at 19 µM] | activity, negative = inhibition [3] 10% [at 19 µM] | activity change, negative = cytotoxicity [4] 0.351% [at 19 µM] | activity change, negative = cytotoxicity [5] 4.31% [at 19 µM] | activity change, negative = cytotoxicity [6] -1.05% [at 19 µM] | Potency [7] | cAMP activity change [8] -6.62% [at 18.9 µM, stronger effect = higher value] | activity change, negative = inhibition [9] 2.94% [at 19 µM] | activity change, negative = cytotoxicity [10] 6.54% [at 19 µM] | activation [11] -0.192% [at 19 µM] | activity change, negative = inhibition [12] 9.41% [at 18.9 µM] | activity change, negative = cytotoxicity [13] -3.8% [at 18.9 µM] | activity change, negative = cytotoxicity [14] 27.9% [at 19 µM] | viability change, negative = cytotoxic [15] -5.27% [at 15.8 µM] | activity change, negative = cytotoxicity [16] 0.104% [at 15.8 µM] | activation [17] -0.809% [at 15.8 µM] | activation [18] -0.0833% [at 11.8 µM]

CCCCCCCCCOS(=O)(=O)O
inactive: Potency [1] | Potency [2] | Potency [3] | Potency [4] | Potency [5] | Potency [6] | Potency [8] | Potency [9] | Potency [10] | Potency [11] | Potency [12] | Potency [14] | Potency [15] | outcome [16] | Potency [17] | outcome [19] | Potency [18]

CCCCC1=NC2(CCCC2)C(=O)N1Cc1ccc(-c2ccccc2-c2nn[nH]n2)cc1
inactive: Potency [1] | Potency [2] | Potency [3] | Potency [4] | Potency [5] | Potency [6] | Potency [7] | Potency [12] | Potency [13] | Potency [14] | Potency [15] | Potency [17]

O=C(O)c1ccccc1Cl
inactive: Potency [1] | Potency [2] | Potency [3] | Potency [4] | Potency [5] | Potency [6] | Potency [8] | Potency [9] | Potency [10] | Potency [11] | Potency [12] | Potency [13] | Potency [14] | Potency [15] | outcome [16] | Potency [17] | Potency [18]

CCCCO
inactive: Potency [1] | Potency [2] | Potency [3] | Potency [4] | Potency [5] | Potency [6] | Potency [8] | Potency [9] | Potency [10] | Potency [12] | Potency [13] | Potency [14] | Potency [15] | outcome [16] | Potency [17]

Nc1cc(C(=O)O)c(O)c(S(=O)(=O)O)c1
inactive: Potency [1] | Potency [2] | Potency [3] | Potency [4] | Potency [5] | Potency [6] | Potency [8] | Potency [10] | Potency [12] | Potency [13] | Potency [15] | outcome [16] | Potency [17] | outcome [19] | Potency [18]

COc1cc(Cl)c(OC)cc1N
inactive: Potency [1] | Potency [2] | Potency [3] | Potency [4] | Potency [5] | Potency [6] | Potency [8] | Potency [10] | Potency [13] | Potency [14] | Potency [15] | outcome [16] | Potency [17] | outcome [19] | Potency [18]
